# Source: article PMC4336329 (PLoS ONE, 2015)
# Out of some 310,000 compounds screened, about 14,000 (4.5%) showed an effect of 50% or more. Effects have a minus sign here. This excerpt belongs to a sample that is enriched for strong results.
# Molecular target: human ether-à-go-go-related gene (hERG) potassium channel (human, UniProt Q12809)
# Assay: primary screen, population patch clamp on CHO cells stably expressing hERG; higher = less effect of the substance
# 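Also: peak tail current of the secondary pulse compared with the same well before compound.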
# human ether-à-go-go-related gene (hERG) potassium channel, sequence (Q12809 whole entry, looked up): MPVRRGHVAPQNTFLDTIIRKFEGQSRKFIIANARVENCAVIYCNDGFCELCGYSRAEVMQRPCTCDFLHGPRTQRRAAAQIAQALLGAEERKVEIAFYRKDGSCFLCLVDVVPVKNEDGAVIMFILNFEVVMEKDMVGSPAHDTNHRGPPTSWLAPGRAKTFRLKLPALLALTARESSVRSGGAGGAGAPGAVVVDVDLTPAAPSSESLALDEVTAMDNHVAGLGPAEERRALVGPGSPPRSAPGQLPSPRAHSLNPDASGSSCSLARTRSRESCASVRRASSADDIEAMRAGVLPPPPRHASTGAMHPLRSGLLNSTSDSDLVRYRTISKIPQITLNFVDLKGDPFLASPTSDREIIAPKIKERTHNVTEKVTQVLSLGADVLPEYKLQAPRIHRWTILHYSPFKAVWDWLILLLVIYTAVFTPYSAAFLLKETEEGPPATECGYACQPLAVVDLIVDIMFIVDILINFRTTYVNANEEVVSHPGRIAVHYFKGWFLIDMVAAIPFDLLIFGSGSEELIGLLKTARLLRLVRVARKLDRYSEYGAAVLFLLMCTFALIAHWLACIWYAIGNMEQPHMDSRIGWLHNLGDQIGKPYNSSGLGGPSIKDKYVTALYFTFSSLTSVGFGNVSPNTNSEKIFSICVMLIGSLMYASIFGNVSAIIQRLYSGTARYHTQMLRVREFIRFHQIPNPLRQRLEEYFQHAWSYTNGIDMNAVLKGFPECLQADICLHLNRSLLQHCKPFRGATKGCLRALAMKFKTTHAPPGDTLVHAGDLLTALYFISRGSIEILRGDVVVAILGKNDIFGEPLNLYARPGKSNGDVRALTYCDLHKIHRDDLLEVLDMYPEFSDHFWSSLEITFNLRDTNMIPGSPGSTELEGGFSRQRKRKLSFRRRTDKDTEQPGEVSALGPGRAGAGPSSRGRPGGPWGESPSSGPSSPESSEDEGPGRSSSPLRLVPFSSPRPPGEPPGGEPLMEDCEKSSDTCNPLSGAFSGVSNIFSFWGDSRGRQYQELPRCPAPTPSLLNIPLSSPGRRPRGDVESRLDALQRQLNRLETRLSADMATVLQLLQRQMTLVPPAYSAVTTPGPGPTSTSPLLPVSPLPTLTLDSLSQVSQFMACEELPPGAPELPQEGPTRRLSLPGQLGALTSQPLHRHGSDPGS
row,SMILES,"hERG current change (%, negative = inhibition) at 10uM [%]"
1,Cc1ccc(S(=O)(=O)Cc2ccc(C(=O)N3CCN(c4ccc(F)cc4)CC3)o2)cc1,-69.5
2,CC(=O)N1CCC(=NNc2ccnc3cc(Cl)ccc23)CC1,-22.2
3,O=C(NCc1nc2ccccc2[nH]1)C1=C[C@@H](c2csc3ccccc23)C[C@@H](OCCCCO)O1,-29.6
4,COc1ccc(N(CC(=O)Nc2cccc(SC)c2)S(C)(=O)=O)cc1,-12.5
5,CC1CN(CCc2ccccc2)c2nc3c(c(=O)[nH]c(=O)n3C)n2C1 (stereo not shown),-35.9
6,COc1ccc(-c2nnc(SCC#CCO)o2)cc1OC,4.93
7,O=C(Nc1cc(F)ccc1F)N1CCN(c2ccnc3cc(Cl)ccc23)CC1,-66.4
8,CCOC(=O)C1=C(COC(=O)c2ccc([N+](=O)[O-])o2)NC(=O)NC1C (stereo not shown),-7.36
9,CC(C)(C)C(=O)N1CCN(c2ccc([N+](=O)[O-])cc2Cl)CC1,-33.2
10,COc1ccc(NC(=O)CN2CCOCC2)cc1.O=C(O)C(=O)O,13
11,O=C(NCc1cccs1)C1CCC(CNS(=O)(=O)c2ccccc2)CC1 (stereo not shown),-2.7
12,COc1ccc(C(=O)Nc2ccc(N3CCN(C(=O)c4ccccc4)CC3)cc2)cc1[N+](=O)[O-],-67.2
13,CCc1ccccc1NC1=NCC(=O)N1Cc1ccccc1,4.53
14,O=C1c2ccccc2C2(c3ccccc3)NCCN12 (stereo not shown),5.86
15,O=C(N/C(=C\c1ccco1)C(=O)N1CCCC1)c1ccccc1,1.23
16,C[n+]1c(-c2ccccc2)cc(-c2ccc(Cl)cc2)cc1-c1ccccc1.[O-][Cl+3]([O-])([O-])[O-],-84.1
17,CCCn1c(SCC(=O)c2[nH]c(C)c(C(C)=O)c2C)n[nH]c1=O,-1.57
18,O=C(CCCNS(=O)(=O)c1cccc2nsnc12)NCc1ccc(Cl)cc1,-37.9
19,CCC(c1nnnn1CCc1ccccc1)N1CCN(C(=O)c2ccco2)CC1.Cl (stereo not shown),-28
20,CC(C)CC(=O)Nc1ccccc1-c1nnn(CC(=O)N2CCOCC2)n1,-2.78

row,SMILES,"hERG current change (%, negative = inhibition) at 10uM [%]"
1,CCCCc1cn([C@@H](CCCCN)C(=O)N2CCNCC2)nn1.Cl,18.8
2,CCOC(=O)C1CCN(C(=S)Nc2cc(OC)c(OC)cc2C(=O)OC)CC1,-10.9
3,Cc1csc(NC(=O)c2ccccc2C(=O)O)n1,-0.365
4,COc1ccc(N2CCN(C(=O)c3ccc4c(c3)OCO4)CC2)cc1,-21.7
5,COc1ccc(OC)c(CNc2ccc3c(c2)nc(C)n3C)c1,-68.4
6,O=C(c1c[nH]c2ccc(S(=O)(=O)N3CCOCC3)cc2c1=O)N1CCC2(CC1)OCCO2,23.7
7,COc1cccc2c1OCC(C(=O)Nc1nccs1)=C2,-0.366
8,Cc1ccc(C(C)C)c(OCC(O)CN2CCc3ccccc3C2)c1.Cl (stereo not shown),-65
9,O=C(CCSc1nnc(-c2ccncc2)o1)Nc1ccccc1Cl,-10.9
10,S=C(Nc1ccccc1)NC1CCN(Cc2ccccc2)CC1,-39.6
11,CC(NC(=O)c1ccccc1C(=O)O)c1ccc(-n2ccnc2)cc1 (stereo not shown),16
12,CN(C)c1ccc(P(=O)(COc2ccc([N+](=O)[O-])cc2)c2ccc(N(C)C)cc2)cc1,-41.9
13,CC(O)CCc1ccc(O)cc1 (stereo not shown),11.7
14,COc1ccc(C(=O)C2CCCN(C(=O)CSC)C2)cc1OC (stereo not shown),8.85
15,O=C(NC1CC1)C1CCN(C2CCN(C(=O)/C=C/c3ccc(F)cc3)CC2)CC1,-62.9
16,COc1ccc(CCNC(=O)c2ccc(-c3cccc([N+](=O)[O-])c3)o2)cc1OC,-26.7
17,CCOC(=O)CNC(=O)CSc1nc2cccnc2n1Cc1ccccc1,-53.9
18,NC(=O)CN1CCN(CCN2C(=O)c3cccc4cccc(c34)C2=O)CC1,-5.61
19,CCC(=O)/C=C1/Sc2ccc(OC)cc2N1CC,-4.45
20,CCCCCCCN1CCN=C1N(C)C,-67.7

row,SMILES,"hERG current change (%, negative = inhibition) at 10uM [%]"
1,CCCSc1nc2cc(OC)c(OC)cc2c(=N)n1CCCN1CCOCC1,-74.6
2,COc1ccc(-c2ccnc3ncnn23)cc1,-9.61
3,CCN(CC(=O)Nc1cccc(OC)c1)C(=O)c1cccc(S(=O)(=O)N2CCc3ccccc32)c1,-1.63
4,CCOC(=O)N1CCN(c2c(N3CCN(C(=O)OCC)CC3)c(=O)c2=O)CC1,-29.1
5,COCC1CCN(C(=O)c2cc(COc3ccc(F)cc3F)on2)C1 (stereo not shown),-13.2
6,Cc1cc(C(F)F)n2ncc(C(=O)NC3CCCCCC3)c2n1,-11.5
7,CCc1ccc2nc(N(CCCN(C)C)C(=O)c3ccc(S(=O)(=O)N(C)C4CCCCC4)cc3)sc2c1.Cl,8.35
8,O=C(CN1CCN(S(=O)(=O)c2ccc(Br)cc2)CC1)N/N=C/c1ccc(Br)s1,-17.6
9,CC(C)N(Cc1nnc(-c2ccc(Cl)cc2)o1)C(=O)c1cc2ccccc2o1,-40.1
10,CSc1nc2ccccc2n1Cc1cccc([N+](=O)[O-])c1,-44.8
11,COc1cccc(C(=O)N2CCN(Cc3ccc(OC)cc3OC)CC2)c1.O=C(O)C(=O)O,-38.9
12,COc1cc(-c2noc(C)c2C#Cc2nccn2C)cc(OC)c1OC,-53.4
13,O=C(CSC1=NCCN1)Nc1ccccc1[N+](=O)[O-],11.2
14,O=C(c1cccc(Br)c1)N1CCN(C(=O)N2CCOCC2)CC1,10.4
15,CCC(C)c1ccccc1NC(=O)C(C)N(C)Cc1cccc(OC)c1.O=C(O)C(=O)O (stereo not shown),11.8
16,CC(C)CCC(CCNCc1ccccn1)c1ccc2c(c1)OCO2.Cl (stereo not shown),-75.5
17,CCN1C(Nc2ccccc2)=NC[C@@H]1Cc1ccccc1,-26
18,CCC(=O)N1CCN(c2ccccc2NC(=O)Cc2ccc(Cl)cc2)CC1,-68.6
